# Compounds without any hit were thinned out: in the full panel of roughly 83,000, 20% have a hit.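 96-well plates, one dose, 48 hours. Percent growth reported; active if below 10.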 Values without a mark were called inactive. The source made the active and inactive calls.
# Tested on: RPMI-8226 leukemia
# Assay: NCI-60 one-dose screen, 48 h (100 = growth as untreated, 0 = no growth, -100 = all killed)
# Details: 10 µM unless noted
row,SMILES,growth
1,COc1ccc(-c2c(N)n[nH]c2-c2cc3c(c(OC)c2OC)OCO3)cc1,57.5%
2,COc1cc(-c2nn(-c3cccc(NC(=O)c4cccc(C(F)(F)F)c4)c3)cc2-c2ccncc2)ccc1Cl,-1.13% (active)
3,Clc1ccc(-c2nc3ccccc3s2)cc1Cl,104%
4,Fc1ccc(CNCCNc2ncnc3c2cnn3-c2ccccc2)cc1,84.6%
5,COc1ccc(-n2c(=O)sc3c(Cl)nc(C)nc32)c(OC)c1,106%
6,O=C(O)c1nc(-c2ccccc2)oc1N1CCOCC1,107%
7,Cn1c(=O)c2[nH]c(C3CC=CCC3)nc2n(C)c1=O (stereo not drawn),101%
8,COc1ccc(C2C=C(c3ccc(N)cc3)N=C3SC=CN32)cc1OC (stereo not drawn),101%
9,O=S(=O)(NCCNc1nccc(-c2c(-c3ccc(O)cc3)nc3sccn23)n1)c1cccc2ccccc12,92.5%
10,O=S(=O)(NCCNc1nccc(-c2c(-c3ccc(F)cc3)nc3sccn23)n1)c1ccc(F)cc1,74.7%
11,COc1ccc(/C=C2\CN(Cc3cn(CCNc4ccnc5cc(Cl)ccc45)nn3)C/C(=C\c3ccc(OC)c(OC)c3)C2=O)cc1OC,-1.73% (active)
12,Cc1ccc(S(=O)(=O)c2nc(-c3ccccc3)oc2S(C)(=O)=O)cc1,8.94% (active)
13,COc1ccc(C2=Nn3c(nnc3-n3nc(C)cc3C)SC2)cc1,20.9%
14,O=C(O)/C=C/C(=O)c1ccc(Cl)cc1,115%
15,Cc1ccc(S(=O)(=O)NCCNc2nccc(-c3c(-c4ccc(O)cc4)nc4sccn34)n2)cc1,85.9%
16,C=C1CCC[C@]2(C)CCC[C@H](C)[C@@H](OC(C)=O)[C@@H]3OC(=O)C(=C)[C@@H]3C[C@H]1O2,54.8%
17,Cc1cc(N)n(S(=O)(=O)c2oc(-c3ccccc3)nc2C#N)n1,75.9%
18,COc1ccc(-c2cc3c(OC)c(OC)c(OC)cc3oc2=O)cc1,54.6%
19,COc1ccc(OC)c(C2OC(c3ccc4ccccc4c3O)=NN2C(C)=O)c1 (stereo not drawn),66.6%
20,Cc1ccc(NS(=O)(=O)c2cc(C)ccc2C)cc1,13.6%

row,SMILES,growth
1,COc1cc(-c2nn(-c3cccc(NC(=O)c4ccccc4)c3)cc2-c2ccncc2)ccc1Cl,9.39% (active)
2,O=C(Nc1cccc(-n2cc(-c3ccncc3)c(-c3ccc(Cl)c(O)c3)n2)c1)Nc1ccc(Cl)c(Cl)c1,7.89% (active)
3,O=S(=O)(NCCNc1nccc(-c2c(-c3cccc(O)c3)nc3sccn23)n1)c1ccc(F)cc1,76.2%
4,O=C(Nc1ccc2c(c1)OCCO2)C(=O)c1c[nH]c2ccccc12,21.6%
5,CCCCCCCC/C=C/CCCCCCCC1=NC(C)(C)CN1C(C)(C)CO,-21.7% (active)
6,COc1ccc(-n2c(=S)sc3c(Cl)nc(C)nc32)c(OC)c1,22.6%
7,CCOC(=O)c1cn2c3c(cc(C)cc3c1=O)C(=O)/C(=C/c1ccccc1)C2,110%
8,CN(C)CC(C(=O)c1ccccc1)c1ccccc1 (stereo not drawn),-34.4% (active)
9,NC(=O)CCCN1C/C(=C\c2ccccc2)C(=O)c2ccccc21,101%
10,COc1ccc(Nc2nn3c(C)cc(C)nc3c2C(=O)Nc2ccc(C)cc2)c(OC)c1,102%
11,COc1cc(-c2nn(-c3cccc(NC(=O)c4ccc(Cl)c(C(F)(F)F)c4)c3)cc2-c2ccncc2)ccc1Cl,25.4%
12,COc1cc(-c2nc(-c3nc4ccc(Cl)cc4[nH]3)cc3c2[nH]c2ccccc23)cc(OC)c1OC,45.2%
13,Cc1c(C(N)=O)sc2c1c(=O)n(Cc1ccccc1)c1nnc(Nc3ccccc3)n21,148%
14,O=c1c2sc3ncccc3c2nnn1-c1ccccc1,99%
15,CCCCCCCC[C@@H](O)CC(=O)N[C@@H](CC(N)=O)C(=O)N[C@@H](CCC(N)=O)C(=O)N[C@@H](CC(=O)c1cc(C)cc(O)c1C(=O)c1c(O)cccc1O)CC(C)C,10.9%
16,COc1cc(/C(C#N)=C/c2ccc3c(c2OC)OCO3)cc2c1OCO2,32.3%
17,COc1ccc(Nc2[nH]n3c(=O)cc(C)nc3c2C(N)=O)c(OC)c1,102%
18,Fc1ccc(Nc2nc(NCCNc3ccnc4cc(Cl)ccc34)nc(N3CCOCC3)n2)cc1,33.6%
19,CN(C)c1oc(C2OC2c2ccccc2)nc1C#N (stereo not drawn),98.3%

# Tested on: OVCAR-8 ovarian
# Assay: as above
# Details: 10 µM unless noted
row,SMILES,growth
1,COc1ccc(-c2c(N)n[nH]c2-c2cc3c(c(OC)c2OC)OCO3)cc1,104%
2,COc1cc(-c2nn(-c3cccc(NC(=O)c4cccc(C(F)(F)F)c4)c3)cc2-c2ccncc2)ccc1Cl,11.8%
3,Clc1ccc(-c2nc3ccccc3s2)cc1Cl,98.9%
4,Fc1ccc(CNCCNc2ncnc3c2cnn3-c2ccccc2)cc1,88%
5,COc1ccc(-n2c(=O)sc3c(Cl)nc(C)nc32)c(OC)c1,56.9%
6,O=C(O)c1nc(-c2ccccc2)oc1N1CCOCC1,98.4%
7,Cn1c(=O)c2[nH]c(C3CC=CCC3)nc2n(C)c1=O (stereo not drawn),106%
8,COc1ccc(C2C=C(c3ccc(N)cc3)N=C3SC=CN32)cc1OC (stereo not drawn),98.7%
9,O=S(=O)(NCCNc1nccc(-c2c(-c3ccc(O)cc3)nc3sccn23)n1)c1cccc2ccccc12,95.4%
10,O=S(=O)(NCCNc1nccc(-c2c(-c3ccc(F)cc3)nc3sccn23)n1)c1ccc(F)cc1,68.2%
11,COc1ccc(/C=C2\CN(Cc3cn(CCNc4ccnc5cc(Cl)ccc45)nn3)C/C(=C\c3ccc(OC)c(OC)c3)C2=O)cc1OC,-3.77% (active)
12,Cc1ccc(S(=O)(=O)c2nc(-c3ccccc3)oc2S(C)(=O)=O)cc1,54.7%
13,COc1ccc(C2=Nn3c(nnc3-n3nc(C)cc3C)SC2)cc1,17.6%
14,O=C(O)/C=C/C(=O)c1ccc(Cl)cc1,95.9%
15,Cc1ccc(S(=O)(=O)NCCNc2nccc(-c3c(-c4ccc(O)cc4)nc4sccn34)n2)cc1,89.3%
16,C=C1CCC[C@]2(C)CCC[C@H](C)[C@@H](OC(C)=O)[C@@H]3OC(=O)C(=C)[C@@H]3C[C@H]1O2,61.5%
17,Cc1cc(N)n(S(=O)(=O)c2oc(-c3ccccc3)nc2C#N)n1,89.4%
18,COc1ccc(-c2cc3c(OC)c(OC)c(OC)cc3oc2=O)cc1,67%
19,COc1ccc(OC)c(C2OC(c3ccc4ccccc4c3O)=NN2C(C)=O)c1 (stereo not drawn),81%
20,Cc1ccc(NS(=O)(=O)c2cc(C)ccc2C)cc1,54.8%

row,SMILES,growth
1,COc1cc(-c2nn(-c3cccc(NC(=O)c4ccccc4)c3)cc2-c2ccncc2)ccc1Cl,19.6%
2,O=C(Nc1cccc(-n2cc(-c3ccncc3)c(-c3ccc(Cl)c(O)c3)n2)c1)Nc1ccc(Cl)c(Cl)c1,11.7%
3,O=S(=O)(NCCNc1nccc(-c2c(-c3cccc(O)c3)nc3sccn23)n1)c1ccc(F)cc1,67.6%
4,O=C(Nc1ccc2c(c1)OCCO2)C(=O)c1c[nH]c2ccccc12,53.5%
5,CCCCCCCC/C=C/CCCCCCCC1=NC(C)(C)CN1C(C)(C)CO,37.1%
6,COc1ccc(-n2c(=S)sc3c(Cl)nc(C)nc32)c(OC)c1,0.172% (active)
7,CCOC(=O)c1cn2c3c(cc(C)cc3c1=O)C(=O)/C(=C/c1ccccc1)C2,82.1%
8,CN(C)CC(C(=O)c1ccccc1)c1ccccc1 (stereo not drawn),9.37% (active)
9,NC(=O)CCCN1C/C(=C\c2ccccc2)C(=O)c2ccccc21,98.4%
10,COc1ccc(Nc2nn3c(C)cc(C)nc3c2C(=O)Nc2ccc(C)cc2)c(OC)c1,100%
11,COc1cc(-c2nn(-c3cccc(NC(=O)c4ccc(Cl)c(C(F)(F)F)c4)c3)cc2-c2ccncc2)ccc1Cl,38.9%
12,COc1cc(-c2nc(-c3nc4ccc(Cl)cc4[nH]3)cc3c2[nH]c2ccccc23)cc(OC)c1OC,48.4%
13,Cc1c(C(N)=O)sc2c1c(=O)n(Cc1ccccc1)c1nnc(Nc3ccccc3)n21,89.2%
14,O=c1c2sc3ncccc3c2nnn1-c1ccccc1,104%
15,CCCCCCCC[C@@H](O)CC(=O)N[C@@H](CC(N)=O)C(=O)N[C@@H](CCC(N)=O)C(=O)N[C@@H](CC(=O)c1cc(C)cc(O)c1C(=O)c1c(O)cccc1O)CC(C)C,47.6%
16,COc1cc(/C(C#N)=C/c2ccc3c(c2OC)OCO3)cc2c1OCO2,28.8%
17,COc1ccc(Nc2[nH]n3c(=O)cc(C)nc3c2C(N)=O)c(OC)c1,97.4%
18,Fc1ccc(Nc2nc(NCCNc3ccnc4cc(Cl)ccc34)nc(N3CCOCC3)n2)cc1,74.7%
19,CN(C)c1oc(C2OC2c2ccccc2)nc1C#N (stereo not drawn),85.4%
